# Laboratory results published in PubChem BioAssay (NCI).
# The panel holds about 83,000 compounds, 20% with a hit somewhere; the sample as a whole holds those more often.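 Plates (96-well) were seeded with cells, treated with compound at one concentration, and incubated for 48 hours before percent growth was determined.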 Values without a mark were called inactive. Calls of active or inactive are those of the source. The calls were made as follows: active = growth percent below 10; inactive = the rest.
# Tested on: SNB-75 CNS
# Assay: NCI-60 one-dose screen, 48 h (100 = growth as untreated, 0 = no growth, -100 = all killed)
# Conditions: 10 µM unless noted
row,SMILES,growth
1,COc1ccc(/C=C/C(c2cc(OC)c(OC)c(OC)c2)n2cncn2)cc1O (stereo not given),41%
2,COc1ccc(-c2cn(Cc3cc4ccccc4s3)nn2)cc1OCCN1CCCCC1,83.8%
3,COc1ccc(-c2nc3c(c(-c4ccc(Cl)cc4)nn3-c3ccccc3)c(-c3ccccc3)c2C#N)cc1,85.7%
4,COc1ccc2c(c1)CC[C@@H]1[C@@H]2CC[C@]2(C)C3C(=CC(COC(C)=O)C4C(=O)N(c5ccc(Cl)cc5)C(=O)C43)C[C@@H]12 (stereo not given in full),90.5%
5,COc1cc(/C=C/C(=O)N2CCN(C(=O)c3cc(OC)c(OC)c(OC)c3)CC2)ccc1OCCCOc1cc2c(cc1OC)C(=O)N1CCC[C@H]1C=N2,-48.1% (active)
6,CSc1nc2ccc(C)cc2cc1/C=C1/C=C(c2ccccc2)NC1=O,26.4%
7,Cc1ccc2c(c1)sc1nc(-c3c[nH]c4ccccc34)c(Nc3ccccc3)n12,89.8%
8,N=C(N)c1ccc(-c2ccc(-c3ccccc3)o2)o1,32.8%
9,CN1C(=O)N2CN3CCCN(C3)CN3C(=S)NC1C23 (stereo not given),93.4%
10,Clc1ccc(-c2cc(-c3ccccc3)nc(N3CCN(CCCNc4ccnc5cc(Cl)ccc45)CC3)n2)cc1,-23.9% (active)
11,COc1cc(/C=C/c2cc(/C=C/c3ccc(O)c(OC)c3)n(C(=O)Nc3ccc(Cl)cc3)n2)ccc1O,18.7%
12,N#Cc1c(-c2ccccc2)nc2c(c(-c3ccc(Cl)cc3)nn2-c2ccccc2)c1-c1ccc([N+](=O)[O-])cc1,88.3%
13,COc1ccc(Oc2ccc(/C=C/C(=O)c3cc4ccccc4oc3=O)cc2)cc1,50.2%
14,O=[N+]([O-])c1c(O)c(Cl)cc(Cl)c1Cl,98.8%
15,O=S(O)c1cc(Cl)cc(Cl)c1OCc1ccccc1,98.7%
16,Cc1oc(-c2ccc(Cl)cc2)nc1C1=NN(C(=O)c2ccncc2)C(c2ccccc2)C1 (stereo not given),92.8%
17,CS(=O)(=O)c1ccc(-c2nc3ccccc3n2CC(=O)N/N=C/c2ccccc2)cc1,96.5%
18,CCCn1c(=S)sc2c(NNC(C)=O)nc(C)nc21,89.9%

row,SMILES,growth
1,N#CSc1c[nH]c2ccc(/C=C/C(=O)/C=C(O)/C=C/c3ccc4[nH]cc(SC#N)c4c3)cc12,51.9%
2,Fc1cccc(-c2nc(-c3c[nH]c4ncccc34)cs2)c1,-14.1% [100 µM] (active)
3,COc1ccc(Oc2ccc(/C=C/C(=O)c3ccc(OC)c(OC)c3)cc2)cc1,72.5%
4,CCCCn1c(NC(C)=O)c(S(=O)(=O)c2ccccc2)c2nc3ccccc3nc21,89.8%
5,COc1cc(O)c2c(=O)c3c(CC=C(C)C)cc(OC)c(O)c3oc2c1,5.63% (active)
6,CC12OC(CC(O)C1O)n1c3ccccc3c3c4c(c5c6ccccc6n2c5c31)C(=O)N(CCN1CCCC1)C4=O (stereo not given),10.2%
7,C=C1CC[C@@H]2C(C)(C)[C@H](O)CC[C@@]2(C)[C@@H]1COc1ccc2ccc(=O)oc2c1,98.5%
8,COc1c2c(cc3c1C(=O)N[C@@H]1[C@@H](O)[C@@H](O)[C@H](O)C[C@@H]31)OCCO2,99.3%
9,C=C1C(=O)O[C@H]2[C@H]1CC/C(COC(=O)NCc1ccc(Cn3c(=O)sn(-c4ccccc4)c3=O)cc1)=C\CC[C@@]1(C)O[C@@H]21,9.33% (active)
10,Cc1nc2sc(C(=O)Nc3ccccn3)c(N)c2cc1C(C)O (stereo not given),89.3%
11,c1cc(OCCN2CCCC2)ccc1CNc1ccc2nc(CCC3CCCCC3)[nH]c2c1,64.1%
12,Cc1nc([P+](c2ccccc2)(c2ccccc2)c2ccccc2)c(N2CCCCC2)o1,37.9%
13,COc1cc(/C=N/NC(=O)c2ccc(-n3cc(-c4ccccc4)nn3)cc2)cc(OC)c1OC,71.6%
14,C=CN(C(=O)N1CCN(c2cc3c(cc2F)c(=O)c(C(=O)O)cn3C2CC2)CC1)c1nc(-c2ccc(Cl)cc2)cs1,80%
15,COc1ccccc1/C=C/C(=O)Nc1ccc(F)cc1,77.9%
16,CC(C)c1ccc2c(c1)CC[C@H]1[C@](C)(C(=O)OCC#CCN3CCCC3)CCC[C@]21C,88.6%
17,COc1ccc2c(O)c(/C=C3\N=Nc4ncccc43)oc2c1C[C@@H]1CCNC[C@H]1F,-57.3% (active)
